HT1080NT lethal – kills 2HG-producing HT-1080-NT fibrosarcoma cells | HT-1080-NT fibrosarcoma viability, CellTiter-Glo ATP luminescence, 48 h | Potency, µM (top dose mostly 46.1 µM), for the others: at the top dose activity, negative = less viability, actives largely listed as cytotoxic | 360,000 compounds, 1.6% hits | AID 686970;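 further: NT is the 2HG producing partner of a matched IDH1 knockdown line; potency means the concentration at half of the fitted maximal effect; 0% = DMSO-treated cells and -100% = media-only wells without cells; nearly all actives have a fitted effect of over 55% in size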
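Read-out is CellTiter-Glo luminescence after 10 minutes at room temperature, following 48 hours' compound treatment of HT-1080-NT cells (750 cells/well, RPMI, 5% FBS, 37 degrees C).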
IL-1B inflam inh – inhibitors of inflammasome signaling (IL-1 beta secretion). THP-1 LPS/ATP IL-1B secretion, AlphaLISA, 16 h; active compounds read low. activity change, % at 57.5 µM. 360,000 compounds, 4.7% hits; in the data active means activity change below about -50%; inconclusive means mostly about -30% to -49%
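Secreted IL-1B measured by AlphaLISA bead assay after 16 h compound exposure of THP-1 cells; compounds (final up to 57.5 uM) added 1 h before LPS (250 ng/mL) and ATP (1.25 mM) stimulation; lower signal means less secretion.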
HT1080 IDH1KD tx – kills HT-1080 cells with IDH1 knockdown. AID 686971. 360,000 compounds, 2% hits. Potency, µM (highest dose often 46.1 µM), for inactives: at the top dose activity, negative = toxicity, actives largely listed as cytotoxic. HT-1080 IDH1 knockdown viability, ATP luminescence, 48 h;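 further: potency means the concentration at half of the fitted maximal effect; 0% = DMSO wells and -100% = cell-free medium wells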
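Viability of IDH1-knockdown HT-1080 fibrosarcoma cells was assessed by CellTiter-Glo after 48 h at 37 °C with titrated compound; concentration-effect curves were classified by fit quality and response size.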
DT40 TDP1 no CPT – qHTS for Inhibitors of human tyrosyl-DNA phosphodiesterase 1 (TDP1): qHTS in cells in absence of CPT. DT40 Tdp1-/- hTDP1 cells, no CPT, ATP luminescence, 48 h. Potency, µM (series often up to 46.2 µM), without a hit: top-dose activity change, negative = growth inhibition, usual class: inhibitors. 420,000 compounds, 15% hits. AID 686978, 2013; further: potency means the concentration at half of the fitted maximal effect; nearly all actives have a fitted effect of over 55% in size
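Seeded 400 DT40-hTDP1 cells/well (vehicle DMSO, no 20 nM CPT); pinned compounds; ≥48 hr at 37 °C; CellTiter-Glo luminescence as viability measure.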
DT40 TDP1 CPT – DT40-hTDP1 cell growth loss with CPT | chicken DT40 Tdp1-/-;hTDP1 cells + 20 nM CPT, ATP luminescence, 48 h | Potency, µM (doses to about 46.2 µM), inactives show at the top dose activity change, negative = growth inhibition, usual class: inhibitors | 420,000 compounds, 12% hits; further: potency means the concentration at half of the fitted maximal effect; nearly all actives have a fitted effect of over 55% in size
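Chicken DT40 Tdp1-/- cells complemented with human TDP1, 400 cells/well, exposed to compounds plus 20 nM camptothecin for at least 48 h at 37 C; viability read as ATP content by CellTiter-Glo luminescence.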
Numbers without * were called inactive; ? = inconclusive; · = no result given; [ ] = another dose, or the depositor's remark. This is a sample that favours compounds with a hit; in the whole collection about 19% have one here. Unless noted, the call rests on the fitted dose curve; in most records, active means well fitted curve in the direction sought with a large enough effect; inconclusive means small, poorly fitted or top-dose-only effect, or another doubt; inactive means no such curve, though single readings can be large; an effect the other way counts as inactive or inconclusive. Unless noted, on the % scale 0 is the no-effect control and ±100 the full control effect.

SMILES	HT1080NT lethal	IL-1B inflam inh	HT1080 IDH1KD tx	DT40 TDP1 no CPT	DT40 TDP1 CPT
CC(C)(C)C(=O)Nc1ccccc1N1CCN(C(=O)c2ccc(Cl)cc2)CC1	0%	-6	-4%	?	?
Cn1c(=O)n(Cc2ccc(Cl)cc2)c2ccccc21	6%	?	-17%	-3%	-24%
COc1cccc(-c2nc(CS(=O)(=O)CC(=O)Nc3c(C)cc(C)cc3C)c(C)o2)c1	·	·	·	23µM*	18µM*
S=C(NCCc1cccc(Cl)c1)NC1CCCCC1	?	-7	?	21µM*	?
O=C1N[C@@H](Cc2cnc[nH]2)C(=O)N2CCC[C@@H]12	-12%	14	3%	1%	-9%
COc1ccc(C(=O)CCc2ccc(OC)c(OC)c2)cc1	4%	-1	-19%	18µM*	?
CCOC(=O)c1sc(NC(=O)c2cc(-c3ccccc3)nc3ccccc23)c(C#N)c1C	2.9µM*	-62*	5.2µM*	5.8µM*	7.3µM*
O=C(Nc1ccccc1)c1cccc2c(-c3cccnc3)coc12	14%	-17	15%	15µM*	21µM*
CCOC(=O)C1CCN(c2ncnc3c2oc2ccccc23)CC1	?	11	-5%	16µM*	?
CCOc1ccc(C(=O)NCC(=O)NCC(c2cccs2)N2CCOCC2)cc1 (stereo not given)	4%	6	2%	-24%	0%
COc1cccc(-c2nnc(SCC(=O)Nc3ccc4c(c3)OCCO4)n2Cc2ccco2)c1	-2%	-4	-8%	?	?
Cc1cccc(CSc2nc3c(c(=O)[nH]2)C(c2cccc(O)c2)CC(=O)N3)c1 (stereo not given)	·	·	·	-52%	?
Cc1cc(=O)c(C(=O)c2ccccc2)c(C)o1	0%	-8	16%	-10%	-3%
COc1ccc(-c2c(-c3cc(OC)cc(OC)c3)n(C)c3ccc(-c4cnc(OC)nc4)cc23)cc1	-3%	-2	0%	18µM*	21µM*
COC(=O)C1=C2SCC(=O)N2C(N)=C(C#N)C1	-4%	-9	0%	-13%	-7%
Cc1ccc(OCCN2C(=O)c3ccccc3C2=O)c(C)c1	7%	9	2%	-8%	25%
CCN(c1cccc2ccccc12)S(=O)(=O)c1ccc(Cl)nc1	-9%	-75*	-8%	?	?
COc1ccc(-c2csc3ncnc(Nc4ccc(OC)c(OC)c4)c23)cc1	·	·	·	8.2µM*	?
COCCNC(=O)/C(C#N)=C/c1c(F)cccc1Cl	-19%	-54*	-8%	10µM*	?
COc1ccc(-c2oc3ccccc3c2C#Cc2cncn2C)cc1	?	?	?	18µM*	16µM*
CC(C)(C)NC(=O)C(c1ccnc2ccccc12)n1c(=O)c(-c2ccco2)nc2ccccc21 (stereo not given)	2%	16	0%	?	?
CCOC(=O)N1CCN(S(=O)(=O)c2ccc(F)c(C(=O)Nc3cccc(C)c3C)c2)CC1	-2%[9.24 µM]	-6	-27%	?	-24%
Cc1ccc(OCC(=O)N2N=C(c3ccncc3)CC2(O)C(F)(F)F)cc1C (stereo not given)	?	5	-24%	21µM*	?
CCOc1ccc2nc(NC(=O)C3CCCO3)sc2c1 (stereo not given)	1%	?	1%	-6%	-27%
CC(OC(=O)CC1CCCCC1)C(=O)Nc1ccc(F)cc1 (stereo not given)	-2%	-2	1%	?	-23%
SMILES	HT1080NT lethal	IL-1B inflam inh	HT1080 IDH1KD tx	DT40 TDP1 no CPT	DT40 TDP1 CPT
O=C(Cc1ccccc1F)Nc1cccc(S(=O)(=O)N2CCOCC2)c1	4%	21	12%	-24%	5%
COC(=O)c1ccc2nc(-c3ccco3)c(Cc3ccccc3)n2c1	?	7	?	21µM*	26µM*
COc1ccc(CCN2C(=S)N(c3ccc(Cl)cc3)C(=O)C2CC(N)=O)cc1OC (stereo not given)	-27%	-7	?	16µM*	15µM*
COc1ccccc1CN(Cc1nc2ccccc2c(=O)[nH]1)C(=O)Nc1ccccc1C	?	-13	11µM*	-6%	1%
COc1ccc(CCNC(=O)CCn2cccc2)cc1OC	17%	9	5%	-8%	7%
CCN(CC(=O)Nc1c(F)cccc1F)C(=O)C1CC(=O)N(CCc2ccc(OC)c(OC)c2)C1 (stereo not given)	4%	7	8%	-1%	-1%
Cc1cccc2c1N(C(=O)CN1C(=O)c3ccccc3C1=O)C(C)(C)c1ssc(=S)c1-2	4%	-14	3%	-11%	-12%
c1ccc(-c2ccc3ncccc3n2)cc1	-4%	-19	-19%	?	-25%
CCOC(=O)Cc1csc(NC(=O)c2ccc(C)c(S(=O)(=O)N3CCOCC3)c2)n1	-3%	-16	1%	-29%	?
COc1cc(NC(=O)c2ccccc2)c(OC)cc1NC(=O)CSc1[nH]c(=O)cc(C)c1C#N	?	35	?	2.3µM*	3.7µM*
Cc1ccc(CN(Cc2ccco2)c2cnc(S(C)(=O)=O)nc2C(=O)Nc2ccccc2Br)o1	·	·	·	8.2µM*	9.2µM*
CCC1CCCCN1C(=O)Cn1c(=O)n(-c2ccc(Cl)c(Cl)c2)c(=O)c2c(C)c(C(=O)N(C)C)sc21 (stereo not given)	·	·	·	-16%	-2%
CN1CCN(c2nc3c(c(=O)n(C)c(=O)n3C)n2Cc2ccccc2F)CC1	3%	-12	1%	-6%	3%
Cc1cccc(-c2nc(NCCCN(C)C)c3ccccc3n2)c1	?	-86*	?	?	?
N#C/C(=N\Nc1ccc(Cl)cc1)C(N)=S	9.2µM*	-81*	2.3µM*	5.8µM*	5.8µM*
CCN(CC)S(=O)(=O)c1cc(OC)c(Cl)cc1OC	11%	18	?	-22%	22%
O=S1(=O)CCC(NC(=S)SCCOc2ccccc2)C1 (stereo not given)	-24%	?	-16%	10µM*	8.2µM*
CC(NC(=O)CN1C(=O)NC2(CCCCC2)C1=O)c1ccc(S(N)(=O)=O)cc1 (stereo not given)	-3%	8	-12%	-5%	?
COc1cccc(-c2nc(SCC(=O)NC3CCCC3)c(-c3ccc(F)cc3)[nH]2)c1	·	·	·	21µM*	?
CCOC(=O)C1=C(C)Nc2ncnn2C1c1cccnc1 (stereo not given)	8%	3	5%	-6%	-14%
Nc1ccccc1C=C1Cc2ccccc2C1=O	-9%	10	-17%	-26%	11%
O=S(=O)(Cc1ccccc1)c1ccccc1-c1nnc(-c2ccccc2)o1	0%	-8	0%	16µM*	16µM*
C=CCn1c(=O)/c(=C2/SC(C)=C(C)N2CC)s/c1=C1/C(=O)N(CC)C(=S)N1c1ccccc1	-5%	-2	-4%	?	-29%
